# Screens (PubChem BioAssay)
# Compounds with a hit are over-represented: about 4% of the library has one in this group of screens.
# Mtb bLac sens – beta-lactam sensitization of Mtb H37Rv; M. tuberculosis H37Rv growth with meropenem, percent inhibition; inhibition, % at 25 µM; 330,000 compounds, 0.27% hits; call rule not given here;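 further: growth measured after seven days incubation then overnight dye step; 0% = bacteria only wells and 100% = bacteria with antibiotic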
# GDH-TPI inh – inhibits GDH-TPI coupling enzymes, artifact for Mtb FBA screen | AID 588335 | GDH-TPI coupled enzyme counterscreen, NADH absorbance | inhibition, % at 4.8 µM | 360,000 compounds, 1.2% hits;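 further: 0% = DMSO wells and 100% = wells lacking the enzyme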
# MazF activator – MazEF (E. coli) toxin RNase activation | FAM/BHQ RNA-DNA oligo cleavage fluorescence, 5 h | 350,000 compounds, 0.32% hits | activation, % at 20 µM | P0AE70; in the data active means activation above about 50%
# Target sequence (P0AE70 whole entry, looked up): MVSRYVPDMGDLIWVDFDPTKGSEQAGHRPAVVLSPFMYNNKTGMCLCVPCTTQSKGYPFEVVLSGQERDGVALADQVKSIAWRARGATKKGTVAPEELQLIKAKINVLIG
# CCHFV vOTU inh – blocks the CCHF virus ovarian tumor domain protease; 370,000 compounds, 0.55% hits; CCHFV vOTU protease, Pep-AMC fluorescence; inhibition, % at 11.5 µM; further: 0% = vehicle wells with enzyme and 100% = no enzyme wells
# FBA Mtb inh – inhibitors of M. tuberculosis fructose-bisphosphate aldolase. 360,000 compounds, 2.3% hits. purified M. tuberculosis FBA, fluorescence read-out. inhibition, % at 1 µM. P9WQA3. AID 588726; in the data active means inhibition above about 27%;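 further: 0% = vehicle and 100% = reference inhibitor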
# Target sequence (P9WQA3 whole entry, looked up): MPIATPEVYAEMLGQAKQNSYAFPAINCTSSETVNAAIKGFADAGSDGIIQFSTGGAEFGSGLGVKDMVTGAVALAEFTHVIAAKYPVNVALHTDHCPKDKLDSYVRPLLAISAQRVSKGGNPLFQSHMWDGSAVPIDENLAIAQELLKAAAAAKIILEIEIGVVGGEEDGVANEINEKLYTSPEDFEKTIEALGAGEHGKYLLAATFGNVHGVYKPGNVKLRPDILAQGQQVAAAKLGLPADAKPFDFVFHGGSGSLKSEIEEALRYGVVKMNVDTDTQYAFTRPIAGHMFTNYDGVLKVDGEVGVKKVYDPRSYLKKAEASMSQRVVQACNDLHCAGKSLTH
# Starred values were filed as active, the others as inactive; ? = inconclusive; . = no result shown; + = active, no number. Unless noted, no stated cut-off is given here; in the data, active means inhibition above about 30%; inactive means the rest.
SMILES,Mtb bLac sens,GDH-TPI inh,MazF activator,CCHFV vOTU inh,FBA Mtb inh
CCCCn1nc2cc(C(=O)NCc3cc(C(F)(F)F)cc(C(F)(F)F)c3)ccc2c1OCC,0.7,12.1,4.6,15.6,18.0
CCOC(=O)c1cc2c(=O)n3ccccc3nc2n(CCCOC)c1=NC(=O)c1cccnc1,-0.1,.,.,.,.
N#Cc1cnn2ccc(-c3ccc4c(c3)CCC4)nc12,-1.6,12.6,2.7,-193.2,141.3*
Cc1cc(C)n2nc(N)nc2n1,.,5.0,-2.9,5.2,1.2
C#CCN1CC(N(C)CCOC(=O)CC2C=CCC2)CS1(=O)=O (centres undefined),.,.,.,-1.7,.
COc1ccc2[nH]c3c(=O)n(CCN4CCOCC4)cnc3c2c1,2.2,30.9*,11.2,-63.0,151.6*
Cc1cccc(N=c2oc3cc(O)ccc3cc2C(N)=O)c1,68.0,8.2,2.5,-226.1,+
COc1cc2c(cc1NC(=O)Nc1cccc(C)c1)oc1ccccc12,-4.0,12.2,10.6,0.7,3.7
Cc1cccc(C)c1NC(=O)CSc1nc(-c2ccco2)cc(C(F)(F)F)n1,-7.2,33.3*,-15.8,3.2,1.8
O=S(=O)(c1ccc(NC(=S)Nc2ccccc2)cc1)N1CCOCC1,1.1,15.3,2.4,0.2,3.9
Nc1ccc2oc(-c3ccccn3)nc2c1,-5.5,14.7,-7.1,6.4,0.1
Cc1cccc(NC(=O)c2cccc(N3C(=O)CCC3=O)c2)c1,10.8,-2.1,1.0,13.2,0.9
Cc1cccn2cc(-c3ccc(S(=O)(=O)N4CCCCC4)cc3)nc12,0.4,8.1,-3.1,-82.9,135.4*
CN(C(=O)Nc1ccccc1)C1CCS(=O)(=O)C1 (centres undefined),-8.0,1.1,2.2,5.4,0.7
CNc1nnc(-c2ccncc2)s1,6.0,16.5,4.5,-70.2,145.1*
CN1CCN(C(=O)c2cc3c(s2)-c2ccccc2S(=O)(=O)C3)CC1,8.2,19.4,-4.8,12.3,-0.8
O=C(NC1CCCCN(Cc2ccc(Cl)cc2)C1=O)c1ccccn1 (centres undefined),.,.,.,-3.7,.
O=c1[nH]c(=S)n(Cc2ccco2)c(O)c1C=NCc1cccs1,7.9,34.0*,1.0,19.7,3.9
Cc1nc2nc(-c3cccnc3)nn2c(C)c1Cl,-6.5,-3.1,-3.5,-1.2,-6.3
C=CCn1c(Cc2cccs2)nnc1SCC(=O)Nc1ccc(C)cc1,.,.,.,1.3,.
COc1cc2oc3cc(C)oc(=O)c3c2cc1OC,2.9,18.6,-2.1,-89.1,142.4*
COC(=O)Cc1c(C)c2ccc(OC(C)C)cc2oc1=O,2.1,29.6,5.1,-95.6,+
Cn1ccc2c(-c3ccc(C(=O)O)cc3)cc3c(c21)C1CCC3C1 (centres undefined),.,.,.,-22.3,+
CC(=O)NC1=C(N2CC2C)C(=O)C(NC(C)=O)=C(N2CC2C)C1=O (centres undefined),.,32.3*,-0.3,16.2,-3.5
COc1ccc(-c2cc3nc(C)n(N)c(=O)c3s2)cc1,-11.1,32.4*,-1.3,-99.3,+
SMILES,Mtb bLac sens,GDH-TPI inh,MazF activator,CCHFV vOTU inh,FBA Mtb inh
Cc1c[nH]c2cccc(-c3c(Cl)cccc3Cl)c12,.,.,.,12.4,.
CCC(C)(C)n1nnnc1C(c1cc2cc(C)cc(C)c2[nH]c1=O)N1CCN(Cc2ccc3c(c2)OCO3)CC1 (centres undefined),.,2.9,-4.8,9.7,1.4
Fc1ccc(-c2nc3nc4ccccc4nc3n2Cc2ccco2)cc1,-6.9,39.8*,20.2,3.5,-2.7
N#CC(C(=O)Nc1cccc(Cl)c1)=C1Nc2ccccc2N1,-2.5,30.4,4.4,-3.2,0.3
CSc1ccc(/C=N/Nc2nc(C)cc(C)n2)cc1,-3.1,32.8*,5.1,15.8,-6.3
O=C1/C(=C/c2ccccc2)CN(C(=O)CCN2CCOCC2)C/C1=C\c1ccccc1,.,37.1*,-9.9,-15.3,3.0
CCc1n[nH]c(=S)n1/N=C/c1ccc(N(CC)CC)cc1,-6.2,47.6*,5.2,1.1,-5.4
Cc1ccc(C(=O)O/N=C\c2ccc(N3CCCCC3)c([N+](=O)[O-])c2)cc1,95.9,39.8*,11.4,-1.6,-0.6
COCCNC(=O)CSc1nc(-c2ccccc2)c(-c2ccccc2)o1,0.9,-6.7,-13.4,10.0,-3.9
Clc1ccc(-c2nc3ncccn3c2Cl)cc1,8.9,13.9,-20.4,.,+
O=[N+]([O-])c1cccc(COc2ncnc3cc([N+](=O)[O-])ccc23)c1,2.9,35.0*,4.9,-7.9,2.7
Cc1nc(S(=O)(=O)c2ccc(Cl)cc2)c(N(C)C)o1,-4.7,-2.6,2.7,-17.1,-1.6
O=C(N/N=C\c1ccc(COc2ccc([N+](=O)[O-])cc2)o1)c1cccc(Cl)c1,92.5,29.4,10.3,12.3,2.2
NC(=O)C1CCN(C(=O)COc2ccc3c(c2)oc(=O)c2ccccc23)CC1,-11.5,7.8,4.6,-100.6,112.3*
CCCCNC(=O)N(O)C1N(/N=C/c2ccco2)C(=S)SC1(C)C (centres undefined),-0.4,43.7*,6.4,4.1,-2.0
C[C@H]1Cn2nncc2Cn2c3ccccc3c(=O)n21,.,.,.,-18.6,.
O=S(=O)(c1ccc(Nc2ccc(-c3ccc4c(c3)OCCO4)nn2)cc1)N1CCCC1,-0.6,33.9*,5.7,-4.4,1.3
O=C(N/N=C/C(Cl)=C/c1ccccc1)c1ccccc1F,2.9,28.8,9.8,10.9,-3.2
Cc1ccc(S(=O)(=O)Nc2ccc(Br)cc2C(NCC(=O)O)c2ccccc2)cc1 (centres undefined),-9.3,8.2,3.0,7.7,0.4
Cn1cnnc1Sc1ccc(/C=C/C(=O)c2ccc(O)cc2)cc1[N+](=O)[O-],62.4,37.4*,7.5,-3.2,-2.6
CC(=NCCO)c1c(O)n(C2CCCCC2)c(=O)[nH]c1=O,-17.4,-1.5,1.7,1.9,2.2
COC(=O)[C@]12C[C@H](CC(=O)NCc3cccs3)C(=O)N(CCC3=CCCCC3)C1=C[C@H](C(C)C)O[C@@H]2C1CC1,.,.,.,12.7,.
CN1C(c2ccc(F)cc2)=CS/C1=C(\C#N)c1nnc2n1-c1ccccc1SC2,80.5,34.4*,-11.2,-19.3,-0.2
C/C(=N\OC(=O)c1ccc(Br)cc1)c1ccccn1,3.9,31.0*,-3.5,6.4,8.8
CCn1cc(CN2CCN(CCc3ccccc3)C(CCO)C2)c(C)n1 (centres undefined),0.6,4.4,0.9,10.0,4.9
SMILES,Mtb bLac sens,GDH-TPI inh,MazF activator,CCHFV vOTU inh,FBA Mtb inh
CCCn1c(SCC(=O)Nc2nc(-c3ccc(OC)cc3)cs2)nc2c1c(=O)n(C)c(=O)n2C,2.3,-5.8,193.4*,-0.7,1.2
COC(=O)[C@]12C[C@H](CC(=O)N3CCCC3)C(=O)N(Cc3cccc4ccccc34)C1=C[C@H](C(C)(C)C)O[C@@H]2C,.,.,.,16.2,.
Cc1cc(OCC(=O)N[C@H](C(=O)O)c2ccccc2)c2c3c(c(=O)oc2c1)CCC3,-6.6,3.9,2.0,-37.0,114.4*
O=[N+]([O-])c1c(NCCCO)cc(Sc2nc3ccccc3s2)c2nonc12,96.4,9.2,113.8*,.,-14.3
CC1CCc2sc(-c3n[nH]c(=S)o3)cc2C1 (centres undefined),3.5,15.4,-2.3,-59.8,+
CCN(CC)C(=O)c1oc(=O)c2ccccc2c1-c1ccc(C)cc1,.,.,.,11.6,.
COc1ccc(-c2nc(-c3ccccc3)[nH]c(=O)c2C#N)cc1,84.2,0.9,5.4,-3.2,-2.1
COc1ccc(-c2ccc3oc(-c4ccc(OC)cc4)c(C#CC4(O)CCCCC4)c3c2)cc1,72.8,43.5*,-8.4,2.8,13.6
CN1CC=C2C(C#N)=C(N)C(C#N)(C#N)C(CCc3ccccc3)C2C1 (centres undefined),-7.2,0.3,20.4,.,39.0*
NC(=O)c1ccc(N=Cc2c(O)n(Cc3ccco3)c(=O)[nH]c2=O)cc1,-9.5,36.1*,-19.0,9.6,-0.6
